Source: PubChem BioAssay
Nrf2 block – inhibitors of Nrf2 signaling | A549 ARE-Fluc reporter, luciferase luminescence, 18-24 h | Potency, µM (series often up to 46 µM), for the others: at the highest dose activity change, negative = inhibition, most hits filed as inhibitors | 360,000 compounds, 2.1% hits | AID 504444; also: potency is read from the fitted curve at half-maximal effect; % is scaled to controls: 0 for no effect and ±100 for the full control effect; nearly all actives have a fitted effect of over 60% in size
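A549 ARE_Fluc cells (5000/well, 5% FBS OPTI-MEM) pre-incubated 2 h, then treated with compounds 18-24 h at 37C/5% CO2 in concentration-response. CellTiter-Fluor viability read first; BugLite luciferase luminescence after 15 min at room temperature gives Nrf2 activity.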
Nrf2 activator – activates Nrf2 signaling; AREc32 ARE-luciferase reporter (MCF7-derived line), luminescence, 24 h; Potency, µM (highest dose often 46.1 µM), without a hit: at the top dose activation, most hits filed as activators; 410,000 compounds, 0.31% hits; AID 624171; also: potency is read from the fitted curve at half-maximal effect; % of control where 0% means no effect; nearly all actives have a fitted effect of over 65% in size
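Luminescent ARE reporter assay in AREc32_Fluc cells: overnight plating at 37 deg C, 24 hr compound incubation, Steady-Glo added, 30 min RT before reading.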
ALOX12 inh – inhibitors of human 12S-lipoxygenase ALOX12; P18054; purified 12hLO, xylenol orange hydroperoxide absorbance; Potency, µM (series often up to 108 µM), for the others: at the highest dose activity change, negative = inhibition, hits mostly inhibitors; 580,000 compounds, 1.1% hits; AID 1671190; also: potency is read from the fitted curve at half-maximal effect; % is scaled to controls: 0 for no effect and ±100 for the full control effect
Target sequence (P18054 whole entry, looked up): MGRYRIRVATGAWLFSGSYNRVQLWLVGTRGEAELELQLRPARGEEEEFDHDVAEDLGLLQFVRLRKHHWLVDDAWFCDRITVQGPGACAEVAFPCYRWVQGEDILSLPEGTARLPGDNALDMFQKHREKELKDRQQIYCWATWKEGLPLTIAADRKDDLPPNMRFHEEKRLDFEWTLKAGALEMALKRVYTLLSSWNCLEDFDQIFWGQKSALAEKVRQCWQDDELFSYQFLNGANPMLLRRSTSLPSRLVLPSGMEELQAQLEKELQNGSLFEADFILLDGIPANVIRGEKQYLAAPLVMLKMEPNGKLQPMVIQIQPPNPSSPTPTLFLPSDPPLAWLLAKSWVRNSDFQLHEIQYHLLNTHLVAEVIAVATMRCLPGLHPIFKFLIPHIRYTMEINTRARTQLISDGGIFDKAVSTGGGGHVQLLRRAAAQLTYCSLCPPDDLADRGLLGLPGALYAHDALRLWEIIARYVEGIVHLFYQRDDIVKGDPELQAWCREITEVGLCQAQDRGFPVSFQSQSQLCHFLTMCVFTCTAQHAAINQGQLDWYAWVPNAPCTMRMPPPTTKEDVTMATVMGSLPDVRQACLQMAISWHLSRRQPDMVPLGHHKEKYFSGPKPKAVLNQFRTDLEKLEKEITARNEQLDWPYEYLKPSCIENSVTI
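Purified human 12hLO (150 nM final) in 25 mM Hepes, 0.01% Triton X-100, pH 7.0 was preincubated 15 min at room temperature with compound. Then 40 uM arachidonic acid was added, 30 min. Hydroperoxide was read by Fe-XO absorbance ratio 573/405 nm.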
ERG-DNA inh – ERG Ets/DNA interaction inhibition | P11308 | fluorescence polarization, His-ERG Ets domain / labelled DNA | Potency, µM (top dose mostly 76.9 µM), for the others: at the highest dose FP activity, negative = inhibition, hits mostly inhibitors | 370,000 compounds, 0.028% hits | AID 624246; active = well fitted inhibition curve with a large enough effect in the polarisation, with a control signal flat; inconclusive = small, poorly fitted or top-dose-only effect, or effect the other way, or a change in a side signal; inactive = no such curve, though single readings can be large or run the other way; the % refers to the polarisation;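 also: polarization taken with two DNA probes labelled with fluorescein and Texas red; potency is read from the fitted curve at half-maximal effect; % of control where 0% means no effect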
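His-tagged ERG Ets domain (1 uM in the protein solution; 300mM KCl, 50mM Tris-HCl, 1mM EDTA, 1mM DTT, pH 7.5) received compound, then a probe mix of 5 nM fluorescein-DNA and 100nM Texas-615-DNA. Fluorescence polarization was read for both dyes.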
LDHA block – LDHA (human) enzyme inhibition; purified LDHA, NADH/diaphorase-resazurin fluorescence; active compounds read low; activity change, % (values are at about 110 or 230 µM); 480,000 compounds, 0.15% hits; AID 1347041; P00338; in the data active = activity change below about -30%; inconclusive = mostly about -25% to -30%;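 also: plate controls were DMSO wells for no effect and wells without enzyme for full effect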
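Enzyme activity of human lactate dehydrogenase 5 (2 nM; 0.06 mM NADH, 0.2 mM pyruvate, 5 min, RT) is measured via a resazurin/diaphorase fluorescence readout of residual NADH.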
A549 viability – A549 cytotoxicity, counter-screen for Nrf2 inhibitors | AID 504648 | A549 ARE-Fluc cells, CellTiter-Fluor viability, 18-24 h | 390,000 compounds, 0.16% hits | Potency, µM (highest dose often 46 µM), inactives show at the top dose activity change, negative = cytotoxicity, actives largely listed as inhibitors; also: potency is read from the fitted curve at half-maximal effect; % is scaled to controls: 0 for no effect and ±100 for the full control effect
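A549 ARE-Fluc cells in 5% FBS OPTI-MEM, 5000 cells/well, rested 2 h then exposed to compounds in concentration-response for 18-24 h at 37 °C. Viability by CellTiter-Fluor fluorescence (Ex 405/Em 525) after 30 min; luciferase luminescence (BugLite, 15 min, RT) read afterwards.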
* marks the source's active call; other numbers are inactive results; ? = inconclusive; / = no result shown; [ ] = remark or other dose. A selection: hits, their analogues and other compounds. The true share with any hit is near 2.7%. Unless noted, calls follow the shape of the dose curve; as a rule, active = well fitted curve in the direction sought with a large enough effect; inconclusive = small, poorly fitted or top-dose-only effect, or another doubt; inactive = no such curve, though single readings can be large; an effect the other way counts as inactive or inconclusive.

SMILES	Nrf2 block	Nrf2 activator	ALOX12 inh	ERG-DNA inh	LDHA block	A549 viability
N#Cc1ccc(-n2nnc3ccccc3c2=O)c([N+](=O)[O-])c1	-11%	0%	139%	-10%[15.4 µM]	-4	0%
S=c1[nH]nc(Nc2ccccc2Cl)s1	10%	2%	32µM*	2%	-10	-6%
CC1Cc2c(nc(Cl)c(C#N)c2C#N)C([N+](=O)[O-])([N+](=O)[O-])C1 (stereo not given)	/	/	?	/	138	/
CC(CCc1ccccc1)NC(=O)c1ccc(C(=O)NC(C)CCc2ccccc2)cc1 (stereo not given)	12µM*	0%	0%	3%	-5	?
CC1=NNC(=O)/C1=C\c1cn(-c2ccccc2)nc1-c1ccc(Cl)cc1	13µM*	?	-19%	4%	0	21µM*
CS(=O)(=O)N1CCN(C2C3CC4CC(C3)CC2C4)CC1 (stereo not given)	0%	-1%	-17%	-6%	-32*	4%
Cc1ccc(NC(=O)NC(=O)CN2CCN(c3ccc(O)cc3)CC2)c(C)c1	23µM*	0%	?	2%	36	-14%
CCc1cccc(C)c1Nc1c(-c2cc(OC)c(O)c(OC)c2)nc2cnccn12	/	/	?	/	65	/
COc1ccc(-c2nn(-c3ccccc3)cc2/C=N/O)cc1OC	20%	6%	12%	-3%	0	16%
Cc1ccccc1C(=O)OCC1CCC[N+]2(C)CCCCC12 (stereo not given)	/	/	28µM*	/	6	/
O=C(Nc1ccccc1)O[C@@H]1CO[C@H]2[C@@H]1OC[C@@H]2NC(=S)Nc1ccccc1	/	/	71µM*	/	/	/
COc1ccc(/C=N/OCc2ccc(Br)cc2)cc1OCc1ccccc1	/	/	2%	/	2	/
COc1cccc(/C=N/NC(=S)Nc2cccc(C(=O)O)c2)c1O	-3%	-2%	?	-11%	-47*	7%
COc1cc(OC)c(Nc2nc3ccccc3nc2NS(=O)(=O)c2cccc(C)c2)cc1Cl	/	/	6%	/	11	/
COc1cccc(/C=C(\CC(=O)O)c2nc3ccccc3s2)c1	-6%	0%	-17%	-4%	-13	1%
Cc1ccc2c(c1)N(C)/C(=C/c1cccc[n+]1CCO)S2	-15%	2%	-57%	27%	-7	-21%
O=C(Nc1cccc(-c2nc3ccccc3o2)c1)c1ccc(N2C(=O)C3C4C=CC(C4)C3C2=O)cc1 (stereo not given)	9.2µM*	-1%	398%	-8%	-6	?
CCCCN(C(=O)COC(=O)c1n[nH]c2ccccc12)C1CCS(=O)(=O)C1 (stereo not given)	/	/	?	/	3	/
O=C(Nc1ccccc1)C(Cl)C(=O)c1ccccc1 (stereo not given)	2%	14µM*	?	-4%	0	2%
COc1ccc(-n2c(=S)[nH]c3ccccc32)cc1	-7%	3%	28µM*	14%	2	-18%
O=C(O)COc1ccc2nsnc2c1Cl	-4%	1%	0%	0%	-5	-6%
CCc1nnc(NC(=O)CCC(=O)N2CCN(Cc3ccccc3)CC2)s1	-19%	0%	12%	/	-5	-4%
Cc1ccccc1-c1noc(COc2ccc3c(C)cc(=O)oc3c2)n1	/	/	40%	/	-2	/
CCOC(=O)c1cnc2c(Cl)cccc2c1Nc1ccccc1OCC	/	/	12%	/	-5	/
Nc1cccc(/C=C/C(=O)c2ccccc2)c1	/	/	5%	/	-1	/
COc1ccc(F)cc1CN(C)CC(=O)N1c2ccccc2NC(=O)CC1C (stereo not given)	/	/	16%	/	20	/
COC(=O)c1c(NC(=S)Nc2cc(OC)c(Cl)cc2OC)sc2c1CCCCC2	?	0%	40µM*	-5%	1	-20%
